# Results: PubChem BioAssay (NCI)
# This is part of a sample that, as a whole, favours compounds with a hit. Of some 83,000 tested, about 20% had one in any assay.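 A percent growth of 40 corresponds to 60% growth inhibition; 0 means no net growth; -100 means all cells died. Active threshold: below 10.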 A number with no mark means an inactive call. Active and inactive are the calls of the source.
# Assays:
# Assay in all cases: NCI-60 one-dose screen, 48 h (100 = growth as untreated, 0 = no growth, -100 = all killed)
# SR leukemia = details: 10 µM unless noted
# RPMI-8226 leukemia = details: 10 µM unless noted
# OVCAR-8 ovarian = details: 10 µM unless noted
# OVCAR-5 ovarian = details: 10 µM unless noted
# OVCAR-4 ovarian = details: 10 µM unless noted
# IGROV1 ovarian = details: 10 µM unless noted
# OVCAR-3 ovarian = details: 10 µM unless noted
# T-47D breast = details: 10 µM unless noted
# BT-549 breast = details: 10 µM unless noted
# MDA-MB-435 melanoma = details: 10 µM unless noted
# SW-620 colon = details: 10 µM unless noted
# MCF7 breast = details: 10 µM unless noted
# HCT-116 colon = details: 10 µM unless noted
# HCC-2998 colon = details: 10 µM
# KM12 colon = details: 10 µM unless noted
# NCI/ADR-RES ovarian = details: 10 µM unless noted
# HS 578T breast = details: 10 µM
# SK-OV-3 ovarian = details: 10 µM unless noted
Structure (SMILES),growth (SR leukemia),growth (RPMI-8226 leukemia),growth (OVCAR-8 ovarian),growth (OVCAR-5 ovarian),growth (OVCAR-4 ovarian),growth (IGROV1 ovarian),growth (OVCAR-3 ovarian),growth (T-47D breast),growth (BT-549 breast),growth (MDA-MB-435 melanoma),growth (SW-620 colon),growth (MCF7 breast),growth (HCT-116 colon),growth (HCC-2998 colon),growth (KM12 colon),growth (NCI/ADR-RES ovarian),growth (HS 578T breast),growth (SK-OV-3 ovarian)
O=C(NC[C@H](O)CO)c1ccncc1Nc1ccc(I)cc1F,57.2%,74.6%,66.9%,7.42% (active),41.4%,16.3%,83.7%,47.7%,88%,35.2%,17.4%,49.1%,9.79% (active),2.1% (active),16.6%,,,
Cn1cnc2c(F)c(Nc3ccc(Br)cc3F)c(C(=O)NOCCO)cc21,64.6%,63.5%,65.8%,9.55% (active),55.9%,27.6%,106%,81.9%,81.7%,32.5%,21%,87.3%,19%,0.38% (active),27.5%,69.1%,,
O=C(O)c1ccc(Nc2ncc3c(n2)-c2ccc(Cl)cc2C(c2c(F)cccc2F)=NC3)cc1,24.2%,47.7%,43%,59.3%,79.6%,41.8%,64.5%,47.5%,57.1%,70.7%,35.4%,49.3%,43.6%,78.5%,28.3%,55.4%,,
CC(=O)OC1Oc2ccccc2-c2oc(=O)c(-c3cc4ccc(N(C)C)cc4oc3=O)cc21 (stereo not drawn),-19.9% (active),-20.5% (active),37.1%,26.3%,39.1%,,43%,-4.17% (active),15.9%,44.5%,61.7%,68.5%,20.7%,,71.8%,38.9%,-3.16% (active),
Cc1cc(-c2cc(O)ccc2Cl)cc2nnc(Nc3ccc(OCCN4CCCC4)cc3)nc12,-35% (active),-43.9% (active),-63.6% (active),-83.5% (active),-81.9% (active),-60.2% (active),-79.7% (active),-47.8% (active),-50.7% (active),-73.3% (active),-74.8% (active),-54.4% (active),-57.5% (active),-72.6% (active),-76.2% (active),-69.3% (active),,
COc1ccc(OC)c(NC2=C(SCCc3ccccc3)C(=O)c3ccccc3C2=O)c1,70.7%,74%,94.5%,,58.4%,75.7%,83.4%,70.6%,79.5%,94.7%,94%,69.7%,72.3%,102%,76.7%,76.5%,70.8%,88.5%
CNC(=O)c1ccc(Nc2ncc(C(F)(F)F)c(NCc3nccnc3N(C)S(C)(=O)=O)n2)cc1,-21.3% (active),-26.7% (active),-0.118% (active),0.954% (active),1.68% (active),3.11% (active),9.41% (active),-12.4% (active),-5.77% (active),8.89% (active),-4.11% (active),2.04% (active),1.19% (active),8.5% (active),1.91% (active),29.8%,,
Cn1ncc(Cl)c1-c1cc(C(=O)N[C@H](CN)Cc2cccc(F)c2)sc1Cl,-29.6% (active),-10.3% (active),,35.3%,35.6%,-21.5% (active),31%,-24.7% (active),-4.28% (active),4.34% (active),39.8%,-11.7% (active),12.8%,-78.2% (active),1.36% (active),28.6%,,-12.8% (active)
CC(=O)Nc1cccc(-n2c(=O)n(C3CC3)c(=O)c3c(Nc4ccc(I)cc4F)n(C)c(=O)c(C)c32)c1,46.4%,45.5%,,6.47% (active),37%,16.9%,85.5%,51.3%,60.7%,27.7%,19%,80.8%,10.6%,-26.9% (active),23%,46.6%,,11.3%
CC(C)C1CCC(C)C(C2(C#N)C(N)=NC(N)=C2C#N)C1=O (stereo not drawn),102%,89%,,103%,90.8%,94.4%,98%,83.6%,98.8%,101%,102%,92.6%,99.2%,95.8%,92.9%,97.1%,,107%
CC(N)C(Cc1ccc(Cl)cc1)c1ccc(Cl)cc1 (stereo not drawn),-9.14% (active),25.3%,,77.9%,71.7%,77.8%,87.2%,54.8%,77.6%,56.5%,57.3%,91.1%,35%,-6.15% (active),,87.5%,71.6%,81.9%
CO[C@H]1C[C@@H]2CC[C@@H](C)[C@@](O)(O2)C(=O)C(=O)N2CCCC[C@H]2C(=O)O[C@H]([C@H](C)C[C@@H]2CC[C@@H](OC(=O)C(C)(CO)CO)[C@H](OC)C2)CC(=O)[C@H](C)/C=C(\C)[C@@H](O)[C@@H](OC)C(=O)[C@H](C)C[C@H](C)\C=C/C=C/C=C/1C,3.69% (active),11.4%,22.3%,,28.2%,11.4%,33.5%,-6.15% (active),0.892% (active),33.1%,42.7%,5.53% (active),23.8%,41.6%,34.1%,45.9%,,
Brc1ccc([I+]c2ccc(Br)cc2)cc1,3.44% (active),7.72% (active),,61%,22.3%,26.2%,61.6%,16.4%,,19.5%,17.8%,7.26% (active),8.91% (active),25%,3.55% (active),98.9%,69.7%,43.6%
COc1ccc(F)c(F)c1C(=O)c1cnc(NC2CCN(S(C)(=O)=O)CC2)nc1N,2.64% (active),0.261% (active),,12.6%,8.36% (active),10.2%,13.1%,-3.23% (active),-11.8% (active),-33.3% (active),0.808% (active),2.53% (active),4.77% (active),-26.5% (active),4.84% (active),1.6% (active),,11.9%
COC(=O)Nc1nc2ccc(C(=O)c3ccc(N(C)C4COC4)cc3)cc2[nH]1,14.4%,22.5%,11%,,57.2%,28.5%,31.9%,57.5%,9.02% (active),-25.5% (active),28.5%,16.3%,7.08% (active),11%,15.7%,12%,,
CCc1nc2cc(/C=C/C(=O)NO)ccc2c(=O)n1CCc1ccc(OC)cc1,14.3%,10.3%,,24.2%,39.1%,40.9%,-1.22% (active),-2.1% (active),55.1%,7.73% (active),5.44% (active),10.5%,1.28% (active),48%,23.7%,9.39% (active),41.8%,6.67% (active)
Cn1nccc1Nc1nccc(-c2ccn([C@H](CO)c3ccc(Cl)c(F)c3)c(=O)c2)n1,112%,113%,104%,,98.8%,82%,115%,104%,93.6%,55.4%,62.7%,93.1%,52.5%,36.9%,82.8%,,,119%
Cc1ccc(-n2nc(C(C)(C)C)cc2NC(=O)NCc2cc(F)ccc2Oc2ccc3c(cnn3CCO)c2)cc1,7.67% (active),18.1%,23.6%,,27.5%,8.97% (active),54.3%,-3.04% (active),21.3%,7.09% (active),25.7%,7.9% (active),6.75% (active),19.9%,8.7% (active),21.3%,,
COc1cc(CCc2cc(NC(=O)c3ccc(N4C[C@@H](C)N[C@@H](C)C4)cc3)n[nH]2)cc(OC)c1,-11% (active),41.5%,58.4%,,49.6%,16.7%,78.8%,63.7%,43.8%,28.4%,,19.9%,25.6%,56.3%,,91.3%,,25.6%
